Screening results deposited in PubChem BioAssay by several laboratories.
CYP2C19 activ = activators of human cytochrome P450 2C19; activation factor at 5 µM; AID 1025; 96,000 tested, under 10 active; recombinant CYP2C19, luciferin-H EGE luminescence; active compounds read high; 0 = fully inhibited enzyme, 1 = untreated enzyme; P33261;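 active means activation factor of at least 2 at 5 µM in the primary screen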;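 further: 0 = wells with 2.5 mM tranylcypromine and 1 = vehicle-only wells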
Target sequence (P33261 whole entry, looked up): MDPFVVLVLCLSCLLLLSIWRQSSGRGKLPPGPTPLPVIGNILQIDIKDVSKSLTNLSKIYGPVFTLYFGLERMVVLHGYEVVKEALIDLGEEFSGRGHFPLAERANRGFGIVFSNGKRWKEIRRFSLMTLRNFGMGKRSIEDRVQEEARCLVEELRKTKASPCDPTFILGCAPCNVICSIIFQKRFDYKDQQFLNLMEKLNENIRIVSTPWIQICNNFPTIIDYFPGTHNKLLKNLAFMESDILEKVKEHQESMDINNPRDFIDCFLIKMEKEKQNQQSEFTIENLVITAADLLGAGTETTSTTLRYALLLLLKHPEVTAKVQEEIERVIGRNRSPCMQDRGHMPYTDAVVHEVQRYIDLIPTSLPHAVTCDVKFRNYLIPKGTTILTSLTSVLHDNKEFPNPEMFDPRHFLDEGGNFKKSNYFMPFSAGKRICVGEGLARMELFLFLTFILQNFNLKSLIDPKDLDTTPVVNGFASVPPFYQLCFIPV
CYP2C19 inh = blocks human cytochrome P450 2C19. P33261. CYP2C19 Supersomes, luciferin-H EGE luminescence, 30 min. inhibition, % at 5 µM. hit rate 21% among 96,000. AID 778;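 active means CYP2C19 inhibition above a set limit at 5 µM in the primary screen, cut at about 50% in these data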;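 further: plate controls were negative control wells for no effect and 2.5 mM tranylcypromine positive control for full effect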
CYP2C9 inh = blocks human cytochrome P450 2C9 | inhibition, % at 5 µM | CYP2C9 Supersomes, luciferin-H conversion, luminescence | AID 777 | hit rate 20% among 96,000 | P11712;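 active means blocking of liver enzyme CYP2C9 beyond about 50% at 5 µM, limit read from the data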
CYP2C9 act = CYP2C9 (human) activation; P11712; recombinant CYP2C9, luciferin-H conversion, luminescence; active compounds read high; factor 1 = untreated enzyme, 0 = blocked; activation factor at 5 µM; hit rate 1.4% among 96,000; AID 1024;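 active means activation factor of 2 or more for CYP2C9 at a 5 µM dose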;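 further: 0 = sulfaphenazole-blocked wells and 1 = vehicle-only wells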
sEH inh = inhibitors of human soluble epoxide hydrolase; P34913; recombinant human sEH enzymatic activity assay; inhibition, % at 2 µM; hit rate 0.34% among 91,000; in the data active means inhibition above about 80%
sEH activator = increases human soluble epoxide hydrolase activity | P34913 | purified human sEH enzymatic activity, activator screen | activation, % at 2 µM | hit rate 0.04% among 91,000 | AID 717; in the data active means activation above about 37%
The depositor's hits bear a star. This is a sample that favours compounds with a hit; in the whole collection about 27% have one here.

What do the screens show for `COc1cc(NC(=O)c2ccccc2)cc(OC)c1`?
CYP2C19 activ: 0.8; CYP2C19 inh: 19; CYP2C9 inh: 7; CYP2C9 act: 0.9

What do the screens show for `Cc1cc2ncn(-c3ncnc4sc5c(c34)CCCC5)c2cc1C`?
CYP2C19 activ: 0.2; CYP2C19 inh: 83*; CYP2C9 inh: 66*; CYP2C9 act: 0.3; sEH inh: 3; sEH activator: -4

How did COc1ccc(C2CC(c3ccc(Cl)c(Cl)c3)Nc3nc(N)nn32)cc1 (stereo not drawn) do in these assays?
CYP2C19 activ: 0.8; CYP2C19 inh: 16; CYP2C9 inh: 24; CYP2C9 act: 0.8; sEH inh: -12; sEH activator: 17

What do the screens show for `Cc1ccc(C(=O)N/C(=C\c2cn(-c3ccccc3)nc2-c2ccccc2)C(=O)N2CCOCC2)cc1`?
CYP2C19 activ: 0.8; CYP2C19 inh: 15; CYP2C9 inh: 11; CYP2C9 act: 0.9; sEH inh: -1; sEH activator: 3

Results for CO/N=C(\Cn1ncc(N2CCCC2)c(Br)c1=O)c1ccc(Cl)cc1 ?
CYP2C19 activ: 0.1; CYP2C19 inh: 89*; CYP2C9 inh: 86*; CYP2C9 act: 0.1; sEH inh: 4; sEH activator: -1

How did CCOC(=O)C1CCN(C(=O)CCNC(=O)c2cc(OC)c(OC)c(OC)c2)CC1 do in these assays?
CYP2C19 activ: 1.1; CYP2C19 inh: -13; CYP2C9 inh: 1; CYP2C9 act: 1; sEH inh: -3; sEH activator: 0

How did Cc1ccc(C)c(N2CCN(C(=O)CNS(=O)(=O)c3cccs3)CC2)c1 do in these assays?
CYP2C19 activ: 0.5; CYP2C19 inh: 54*; CYP2C9 inh: 50*; CYP2C9 act: 0.5; sEH inh: -6; sEH activator: 3

How did Cc1nc(S(=O)(=O)c2ccc(Cl)cc2)c(NCc2ccccc2)o1 do in these assays?
CYP2C19 activ: 0.6; CYP2C19 inh: 40; CYP2C9 inh: 3; CYP2C9 act: 1; sEH inh: 3; sEH activator: -2

What do the screens show for `Cc1nc(SCC(=O)NCCc2ccccc2)c2oc3ccccc3c2n1`?
CYP2C19 activ: 0.4; CYP2C19 inh: 65*; CYP2C9 inh: 58*; CYP2C9 act: 0.4; sEH inh: 9; sEH activator: -9

Results for COCCCNc1c2c3c(cccc3[nH]c1=O)C(=O)c1ccccc1-2 ?
CYP2C19 activ: 0.6; CYP2C19 inh: 40; CYP2C9 inh: 61*; CYP2C9 act: 0.4; sEH inh: -18; sEH activator: 17

What do the screens show for `Cc1cccc(NC(=O)C2NC(=O)CC2c2ccccc2)c1C` (stereo not drawn)?
CYP2C19 activ: 0.4; CYP2C19 inh: 58*; CYP2C9 inh: 16; CYP2C9 act: 0.8; sEH inh: 4; sEH activator: -7

How did O=C(CN(C(=O)CSc1nnc(COc2ccccc2)o1)c1ccc(F)cc1)NC1CCCC1 do in these assays?
CYP2C19 activ: 0.8; CYP2C19 inh: 16; CYP2C9 inh: 14; CYP2C9 act: 0.9; sEH inh: 19; sEH activator: -21

What do the screens show for `CC1C(=O)CC(c2ccccc2)N(C)C1c1ccccc1` (stereo not drawn)?
CYP2C19 activ: 0; CYP2C19 inh: 100*; CYP2C9 inh: 90*; CYP2C9 act: 0.1; sEH inh: 15; sEH activator: -12

How did Nc1nc2n(n1)C(c1cccc(Cl)c1)CC(c1ccc(F)cc1)N2 (stereo not drawn) do in these assays?
CYP2C19 activ: 0.1; CYP2C19 inh: 89*; CYP2C9 inh: 14; CYP2C9 act: 0.9; sEH inh: -2; sEH activator: -1

What do the screens show for `S=C(NCc1ccco1)N1CCN(C(c2ccccc2)c2ccccc2)CC1`?
CYP2C19 activ: 0.7; CYP2C19 inh: 35; CYP2C9 inh: 72*; CYP2C9 act: 0.3; sEH inh: 3; sEH activator: 0

How did O=C1N(CC(=O)N2CCc3ccccc32)CCN1Cc1ccccc1Cl do in these assays?
CYP2C19 activ: 0.7; CYP2C19 inh: 25; CYP2C9 inh: -204; CYP2C9 act: 3*; sEH inh: 2; sEH activator: -3

Results for CSc1nc2ccccc2n1CC(=O)Nc1ccccc1 ?
CYP2C19 activ: 0.1; CYP2C19 inh: 93*; CYP2C9 inh: 79*; CYP2C9 act: 0.2; sEH inh: 5; sEH activator: -4

What do the screens show for `COCCNC(=O)CN1CCC(n2c(C)nc3cc(C(F)(F)F)ccc32)CC1`?
CYP2C19 activ: 0.8; CYP2C19 inh: 16; CYP2C9 inh: 4; CYP2C9 act: 1

How did Cc1ccc(/C=N/n2cnnc2)s1 do in these assays?
CYP2C19 activ: 0.8; CYP2C19 inh: 16; CYP2C9 inh: 14; CYP2C9 act: 0.9; sEH inh: -13; sEH activator: 16

Results for Cc1ccc(NC(=O)CN(C)C(=O)CSc2nc3ccccc3o2)cc1 ?
CYP2C19 activ: 0.8; CYP2C19 inh: 22; CYP2C9 inh: 32; CYP2C9 act: 0.7; sEH inh: 1; sEH activator: 2

How did CC1CC(C)CN(C(=O)c2ccc3c(=O)n(Cc4ccc5c(c4)OCO5)c(=S)[nH]c3c2)C1 (stereo not drawn) do in these assays?
CYP2C19 activ: 0.5; CYP2C19 inh: 48; CYP2C9 inh: 49; CYP2C9 act: 0.5; sEH inh: 85*; sEH activator: -84

How did CCCC(=O)NC(=S)Nc1ccccc1F do in these assays?
CYP2C19 activ: 0.6; CYP2C19 inh: 42; CYP2C9 inh: 29; CYP2C9 act: 0.7; sEH inh: 9; sEH activator: -8

How did O=C1Nc2ccccc2C1=Nc1ccc(-c2nnc3n2CCCCC3)cc1 do in these assays?
CYP2C19 activ: 1; CYP2C19 inh: -5; CYP2C9 inh: -16; CYP2C9 act: 1.2

How did COC(=O)/C=C/S(=O)(=O)c1ccc(NC(C)=O)cc1 do in these assays?
CYP2C19 activ: 1; CYP2C19 inh: -1; CYP2C9 inh: 1; CYP2C9 act: 1; sEH inh: 4; sEH activator: -4

How did CCOc1cc(C=O)ccc1OCCCN1C(=O)NC(C)(C)C1=O do in these assays?
CYP2C19 activ: 0.3; CYP2C19 inh: 68*; CYP2C9 inh: 31; CYP2C9 act: 0.7; sEH inh: 2; sEH activator: -3

Results for CC(=O)Nc1ccc(S(=O)(=O)N(CC(=O)O)Cc2ccccc2)cc1 ?
CYP2C19 activ: 1; CYP2C19 inh: 4; CYP2C9 inh: -7; CYP2C9 act: 1.1; sEH inh: 12; sEH activator: -10

What do the screens show for `COc1ccc(NC(=O)c2cc3c(-c4ccc(OC)c(OC)c4)nn(C)c3s2)cc1OC`?
CYP2C19 activ: 0.4; CYP2C19 inh: 57*; CYP2C9 inh: 74*; CYP2C9 act: 0.3; sEH inh: 10; sEH activator: -8

What do the screens show for `CCCCn1c(-c2nn(C)c(C)c2Cl)n[nH]c1=S`?
CYP2C19 activ: 0.8; CYP2C19 inh: 19; CYP2C9 inh: 18; CYP2C9 act: 0.8; sEH inh: -1; sEH activator: 3

Results for COc1ccc(CCN2CC(C(=O)NCc3ccco3)CC2=O)cc1OC (stereo not drawn) ?
CYP2C19 activ: 0.9; CYP2C19 inh: 10; CYP2C9 inh: 9; CYP2C9 act: 0.9; sEH inh: -2; sEH activator: 1

What do the screens show for `COc1ccc(-c2nc(C)ncc2N=Nc2ccccc2)cc1`?
CYP2C19 activ: 0.9; CYP2C19 inh: 13; CYP2C9 inh: 61*; CYP2C9 act: 0.4; sEH inh: 5; sEH activator: -5
